Among the data in PubChem BioAssay are composite z-score and z-score values, retold here.

Active and inactive are the calls of the source. Unless noted, the rule behind the calls is not given here.

Test [1] can be described thus: compounds binding Alexa647 anti-His antibody – biochemical, small-molecule microarray, 635 nm fluorescence, artefact control for SMM control protein annotation, primary screen (AID 1128).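 Note: score merges feature fluorescence with signal-to-noise for each printed compound spot.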 As to conditions: higher = more signal.
The subject of test [2] is Human papillomavirus type 1a E7 protein (residues 1-88). In words: HPV1a E7 small-molecule binders, primary screen, biochemical, small-molecule microarray, residues 1-88, 635 nm (AID 1129). Particulars: small-molecule microarray binding, fluorescence 635 nm; higher = more signal.
Test [3] addresses Focal adhesion kinase 1 (Homo sapiens) (UniProt Q05397). In words: PTK2 protein binding on printed compound slides – biochemical, small-molecule microarray, 635/667 nm fluorescence, BSA, DTT, primary screen (AID 1130).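 Note: composite of spot emission at 667 nm and signal to noise over triplicate slides.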 Particulars: 635 nm fluorescence, higher = more signal.
Test [4] relates to Fibrinogen (Alexa647-labelled). In words: Alexa647-fibrinogen binding to printed small molecules – biochemical, small-molecule microarray, 635/667 nm fluorescence, artefact control for SMM control-protein annotation, profiling panel (AID 1131).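 Note: z-score merges 667 nm fluorescence with per-spot signal-to-noise over triplicate slides.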 As to conditions: fibrinogen-A647 binding fluorescence, higher = more signal.
Test [5] concerns the target Follistatin (Homo sapiens) (UniProt P19883). In words: FST protein binding to printed compounds – biochemical, small-molecule microarray, 635/667 nm fluorescence, primary screen (AID 1132). Particulars: 635 nm fluorescence, higher = more signal.
For test [6], the target named is Fibroblast growth factor 2 (Homo sapiens) (UniProt P09038). In words: basic fibroblast growth factor binding to printed compounds – biochemical, small-molecule microarray, 635/667 nm fluorescence, primary screen (AID 1133). As to conditions: FGF2, fluorescence 635/667, higher = more signal.
A short description of test [7]: JC-1 mitochondrial potential readout, lung cancer cells – cell-based, A549, JC-1 fluorescence, basal, 24 h, 100 nL, profiling panel (AID 1138).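 Note: A549 lung adenocarcinoma cells under basal conditions with no added stimulus; test concentration not given here.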 Particulars: higher = more signal.
In a further test the test system is Lefty1. In words: Lefty1 protein binding to printed compounds – biochemical, small-molecule microarray, 635/667 nm fluorescence, primary screen (AID 1139). As to conditions: fluorescence 635/667, higher = more signal.
Test [8] has as its system wheat germ agglutinin (Triticum aestivum), Alexa647-labelled. In words: Alexa647-WGA lectin binding to printed small molecules – biochemical, small-molecule microarray, 635/667 nm fluorescence, artefact control for SMM control-protein annotation, profiling panel (AID 1140).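 Note: score merges 667 nm feature emission with signal to noise over triplicate slides.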 Particulars: WGA-A647 binding, 635 nm fluorescence, higher = more signal.
Test [9] concerns the target Luciferin 4-monooxygenase (Photinus pyralis) (UniProt P08659). In words: inhibition of purified Photinus pyralis luciferase – biochemical, luminescence, purified enzyme, 2006 set, primary screen (AID 1141).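 Note: cell-free assay with purified firefly luciferase at 100 ng per well in PBS; test concentration not given here.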 Particulars: purified firefly luciferase, SteadyGlo luminescence, 30 min; higher = more signal, called active from +8 up or from −8 down.
Test [10] relates to Wnt5a (protein binding on small-molecule microarray). In words: small molecules binding Wnt5a protein – biophysical, small-molecule microarray, 635/667 nm fluorescence, primary screen (AID 1142).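 Note: fluorescence read at 667 nm with signal to noise per printed feature.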 Particulars: 635 nm fluorescence, higher = more signal.
Test [11] can be described thus: ATP-based viability of Huh7 replicon cells – cell-based, CellTiter-Glo luminescence, basal, 48 h, cytotoxicity control for HCV replication inhibitor project, primary screen (AID 1143).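 Note: Huh7 hepatoma cells carrying a hepatitis C replication reporter with no stimulus; test concentration not given here.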 As to conditions: higher = more signal, called active from +8 up or from −8 down. (In antiviral work, replicon cells carry a viral genome segment that copies itself.)
Test [12] can be described thus: Pseudomonas biofilm growth suppression – PAO1 strain, BacTiter-Glo luminescence, LB-PBS, primary screen (AID 1144). Particulars: P. aeruginosa PAO1 biofilm, 12 h, higher = more signal.
The nature of test [13]: basal CRE-LacZ reporter activity in PC12 – cell-based, unstimulated, primary screen (AID 1145). As to conditions: no forskolin, luminescence, 4.5 h, higher = more signal, called active from +8 up or from −8 down.
The nature of test [14]: forskolin-driven CRE-LacZ activity in PC12 – cell-based, CRE-LacZ reporter, forskolin-stimulated, primary screen (AID 1146).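 Note: PC12 cells with 6xCRE LacZ reporter stimulated by forskolin 10 µM; beta-galactosidase reporter signal reflecting CREB driven transcription.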 As to conditions: luminescence, 4.5 h, higher = more signal, called active from +8 up or from −8 down.
In test [15] the target is Streptavidin (Streptomyces avidinii) (UniProt P22629). In words: compounds binding control protein streptavidin – biophysical, small-molecule microarray, 635/667 nm fluorescence, artefact control for SMM compound annotation, primary screen (AID 1147).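 Note: signal reflects streptavidin binding to arrayed compounds as a control protein.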 As to conditions: higher = more signal.
The nature of test [16]: probe aInhba binding on compound microarray – biochemical, small-molecule microarray, 635/667 nm fluorescence, primary screen (AID 1148).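 Note: score merges 667nm spot fluorescence with signal-to-noise for antibody binding to printed compounds.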 As to conditions: higher = more signal.
Test [17] deals with Torsin-1A (Homo sapiens) (UniProt O14656). In words: TOR1A wild-type binding on microarray – cell lysate, small-molecule microarray, lysate, 635/667 nm, primary screen (AID 1149). Particulars: COS7 hTOR1A-WT lysate, 635 nm fluorescence, higher = more signal.
Test [18] shares this target. In words: torsin A mutant lysate binding on microarrays – cell lysate, small-molecule microarray, COS7 lysate, 635/667 nm fluorescence, primary screen (AID 1150).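 Note: score pools 667 nm emission and signal to noise measuring lysate protein binding.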 As to conditions: COS7 hTOR1A mutant lysate, 635 nm fluorescence, higher = more signal.
For test [19], the system named is Sonic hedgehog protein (Shh). In words: Sonic hedgehog microarray binding compounds – biochemical, small-molecule microarray, 635/667 nm fluorescence, primary screen (AID 1151).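 Note: Shh protein binding to compounds spotted on small-molecule microarray slides; score combines spot fluorescence intensity with signal-to-noise across triplicate slides.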 Particulars: 635 nm fluorescence, higher = more signal.

Fibroblast growth factor 2 (Homo sapiens), sequence (P09038 whole entry, looked up): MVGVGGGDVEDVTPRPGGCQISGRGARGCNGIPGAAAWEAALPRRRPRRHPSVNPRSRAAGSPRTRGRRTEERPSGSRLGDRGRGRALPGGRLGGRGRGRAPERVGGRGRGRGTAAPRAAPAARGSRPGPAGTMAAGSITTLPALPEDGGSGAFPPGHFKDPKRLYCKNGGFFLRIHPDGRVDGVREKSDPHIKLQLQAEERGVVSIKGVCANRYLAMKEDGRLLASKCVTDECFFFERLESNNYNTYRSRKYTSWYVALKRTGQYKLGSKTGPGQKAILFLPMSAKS
Focal adhesion kinase 1 (Homo sapiens), sequence (Q05397 whole entry, looked up): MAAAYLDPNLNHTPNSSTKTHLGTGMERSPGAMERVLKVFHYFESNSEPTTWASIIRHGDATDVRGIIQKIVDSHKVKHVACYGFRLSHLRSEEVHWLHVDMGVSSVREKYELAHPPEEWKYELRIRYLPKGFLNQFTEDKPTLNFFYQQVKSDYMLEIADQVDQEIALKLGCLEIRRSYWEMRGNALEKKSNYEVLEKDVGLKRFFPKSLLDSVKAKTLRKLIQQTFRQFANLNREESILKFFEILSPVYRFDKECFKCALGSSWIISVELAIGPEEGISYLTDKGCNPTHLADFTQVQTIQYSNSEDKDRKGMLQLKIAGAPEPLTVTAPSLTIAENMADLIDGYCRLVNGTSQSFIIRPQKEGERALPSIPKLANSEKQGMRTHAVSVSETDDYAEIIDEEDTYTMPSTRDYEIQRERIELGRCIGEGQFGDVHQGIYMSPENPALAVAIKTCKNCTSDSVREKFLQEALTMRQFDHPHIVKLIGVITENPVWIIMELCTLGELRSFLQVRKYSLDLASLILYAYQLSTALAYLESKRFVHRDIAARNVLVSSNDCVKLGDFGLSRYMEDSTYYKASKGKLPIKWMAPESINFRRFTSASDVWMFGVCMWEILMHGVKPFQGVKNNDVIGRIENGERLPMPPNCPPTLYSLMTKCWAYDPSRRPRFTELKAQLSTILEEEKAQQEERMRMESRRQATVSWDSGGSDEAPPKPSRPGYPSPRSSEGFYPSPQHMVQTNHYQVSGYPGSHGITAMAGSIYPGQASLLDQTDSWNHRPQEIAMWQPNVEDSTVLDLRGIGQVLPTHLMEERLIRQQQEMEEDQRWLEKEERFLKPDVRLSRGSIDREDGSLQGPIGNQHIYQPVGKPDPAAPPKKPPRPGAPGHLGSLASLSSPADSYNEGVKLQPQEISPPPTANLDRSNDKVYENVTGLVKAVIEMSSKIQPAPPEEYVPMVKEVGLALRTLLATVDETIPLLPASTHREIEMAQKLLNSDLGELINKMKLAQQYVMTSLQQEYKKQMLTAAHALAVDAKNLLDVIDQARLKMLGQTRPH
Torsin-1A (Homo sapiens), sequence (O14656 whole entry, looked up): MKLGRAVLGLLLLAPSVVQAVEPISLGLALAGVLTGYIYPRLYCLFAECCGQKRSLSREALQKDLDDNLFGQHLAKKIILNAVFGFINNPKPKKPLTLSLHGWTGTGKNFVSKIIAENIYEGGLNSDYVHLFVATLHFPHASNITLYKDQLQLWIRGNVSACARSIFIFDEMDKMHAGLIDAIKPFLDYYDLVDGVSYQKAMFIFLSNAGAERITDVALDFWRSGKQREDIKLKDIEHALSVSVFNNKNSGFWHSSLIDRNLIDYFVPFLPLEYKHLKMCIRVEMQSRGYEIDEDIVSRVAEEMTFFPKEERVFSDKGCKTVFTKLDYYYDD
Luciferin 4-monooxygenase (Photinus pyralis), sequence (P08659 whole entry, looked up): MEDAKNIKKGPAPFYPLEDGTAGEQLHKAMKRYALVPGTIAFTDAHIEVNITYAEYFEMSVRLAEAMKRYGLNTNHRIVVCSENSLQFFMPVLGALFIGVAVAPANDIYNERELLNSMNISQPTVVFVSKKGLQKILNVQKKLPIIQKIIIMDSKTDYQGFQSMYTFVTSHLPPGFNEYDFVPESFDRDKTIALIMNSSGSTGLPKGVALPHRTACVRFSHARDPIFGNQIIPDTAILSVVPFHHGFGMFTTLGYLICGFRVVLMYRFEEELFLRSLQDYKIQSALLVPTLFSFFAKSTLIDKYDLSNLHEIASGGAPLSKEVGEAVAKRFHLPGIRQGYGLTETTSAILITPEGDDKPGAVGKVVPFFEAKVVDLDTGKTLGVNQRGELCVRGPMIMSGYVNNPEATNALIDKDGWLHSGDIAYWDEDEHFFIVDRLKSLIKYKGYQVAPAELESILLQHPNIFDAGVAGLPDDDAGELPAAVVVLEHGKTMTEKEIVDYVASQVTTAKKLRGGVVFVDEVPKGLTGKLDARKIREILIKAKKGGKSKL
Streptavidin (Streptomyces avidinii), sequence (P22629 whole entry, looked up): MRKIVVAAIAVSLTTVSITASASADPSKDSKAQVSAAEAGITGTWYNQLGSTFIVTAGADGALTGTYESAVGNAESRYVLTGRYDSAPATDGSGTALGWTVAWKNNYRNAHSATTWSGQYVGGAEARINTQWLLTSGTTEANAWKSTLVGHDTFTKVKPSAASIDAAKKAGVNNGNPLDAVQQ
Follistatin (Homo sapiens), sequence (P19883 whole entry, looked up): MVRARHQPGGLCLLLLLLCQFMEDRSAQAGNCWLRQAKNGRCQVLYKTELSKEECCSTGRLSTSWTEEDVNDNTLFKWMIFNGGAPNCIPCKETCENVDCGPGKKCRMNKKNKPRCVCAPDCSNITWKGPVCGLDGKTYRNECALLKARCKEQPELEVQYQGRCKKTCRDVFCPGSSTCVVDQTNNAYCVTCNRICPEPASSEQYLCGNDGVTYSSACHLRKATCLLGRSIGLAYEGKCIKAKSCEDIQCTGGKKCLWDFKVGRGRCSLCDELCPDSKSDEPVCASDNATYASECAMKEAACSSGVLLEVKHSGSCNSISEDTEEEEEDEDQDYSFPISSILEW

Take `CCOC(=O)CCN1C(=O)[C@H]2[C@H]3[C@H](O)[C@H](O)CC(=NNC(=O)OCc4ccc(OC)cc4)[C@@H]3CC[C@H]2C1=O`: the composite z-score was -0.0498 in test [1]; 0.842 in [2]; 0.215 in [3]; 0.367 in test [4]; 0.541 in [5]; 0.474 in [6]. In addition, the composite z-score in the test with Lefty1 is 0.833; in test [8] it was 0.985; in [10], -0.109; in test [15] it was 0.922; in test [16], -0.195; in the test with Torsin-1A (Homo sapiens) [17], -0.0239. The composite z-score with Torsin-1A (Homo sapiens) [18] is 0.0335; in [19] it was 0.741. Also, the z-score in test [7] was 0.385; in test [9] it was 0.666 (inactive); in test [11] it was -0.284 (inactive); in test [12], 0.5 (inactive); in test [13], 0.957 (inactive); in test [14], -0.254 (inactive).
Consider `CC(C)=C1C(=O)C(c2ccccc2)=C2CN3C(=O)N(CCc4ccccc4)C(=O)[C@]3(Cc3ccc(F)cc3)[C@H]21`, for which the composite z-score in test [1] was 1.59; in test [2], -0.205; in [3] it was -0.0639; in [4] it was -1.43; in test [5] it was -0.968; in [6], -0.412. The composite z-score in the test on Lefty1 was -1.2; in [8] it was 0.338; in [10] it was -0.506; in [15], 0.0452; in test [16] it was 0.205; with Torsin-1A (Homo sapiens) [17], -2.38. For the same molecule, the results for the composite z-score (in the test with Torsin-1A (Homo sapiens) [18]; in test [19]) were -1.7 and -1.74, respectively. Also, the z-score in test [7] was 1.27; in test [9], 0.98 (inactive); in test [11], -0.934 (inactive); in test [12], -0.00959 (inactive); in test [13], 0.576 (inactive); in test [14], 1.73 (inactive).
For `CCOC(=O)[C@H](Cc1ccccc1)NC(=O)CCC1CC(OC(=O)NCc2ccc3c(c2)OCO3)CC2(CCCC(COC(=O)NCC3CCCCC3)O2)O1` (stereo not given in full), the composite z-score was 0.273 in test [1]; 1.18 in test [2]; 0.188 in [3]; 0.91 in [4]; 0.904 in [5]; 0.48 in test [6]. Further, the composite z-score in the test with Lefty1 is 0.876; in test [8], 0.206; in [10], 0.0472; in test [15], 0.592; in [16], -0.0289; with Torsin-1A (Homo sapiens) [17], -0.407. The composite z-score worked out at 0.538 in the test with Torsin-1A (Homo sapiens) [18] and 1.36 in [19]. Also, the z-score in test [7] is 0.491; in test [9], 0.986 (inactive); in test [11], -0.734 (inactive); in test [12] it was -0.0126 (inactive); in [13], -0.613 (inactive); in test [14], -0.177 (inactive).
With `CCc1cc2c(nc1CC)CCN(CCC(C)=NOC[C@@H](O)COCc1ccco1)C2`, the composite z-score was 1.31 in test [1]; -0.952 in test [2]; -0.439 in test [3]; -0.19 in test [4]; 1.47 in test [5]; 1.53 in test [6]. The composite z-score in the test with Lefty1 was 1.53; in test [8], 0.182; in test [10] it was 0.391; in [15] it was 0.536; in test [16] it was 0.149; with Torsin-1A (Homo sapiens) [17] it was 3.95. Further, the results for the composite z-score (with Torsin-1A (Homo sapiens) [18]; in [19]) were 3.64 and 2.31, respectively. Moreover, the z-score was 1.69 in test [7]; -0.85 (inactive) in test [9]; -0.112 (inactive) in [11]; 0.132 (inactive) in [12]; 2.16 (inactive) in test [13]; 0.785 (inactive) in test [14].
Take `COc1ccc([Si](C)(C)[C@H]2[C@H](CCO)O[C@@]3(C(=O)N(Cc4cccc(NC(=O)[C@H](C)O)c4)c4ccccc43)[C@@H]2C)cc1`: the composite z-score in [1] worked out at 1.75; in test [2] it was 1.15; in test [3], 0.598; in [4], 0.83; in test [5], 1.11; in test [6], 0.684. The composite z-score with Lefty1 is 1.23; in [8] it was 0.23; in test [10], 0.209; in test [15] it was 0.394; in test [16], -0.0468; in the test with Torsin-1A (Homo sapiens) [17], 0.715. For the same molecule, the composite z-score with Torsin-1A (Homo sapiens) [18] turned out to be 0.916; in test [19], 1.98. Besides, the z-score was -0.598 in test [7]; -0.208 (inactive) in test [9]; -7.96 (inactive) in test [11]; -1.52 (inactive) in test [12]; 3.1 (inactive) in test [13]; -0.878 (inactive) in test [14].
